Values without a mark were called inactive. Results filed as inconclusive are left out. Calls of active or inactive are those of the source. Unless noted, calls follow the shape of the dose curve; as a rule, active = well fitted curve in the direction sought with a large enough effect in the repeat runs; inconclusive = weak or mixed curves; inactive = no such curve, though single readings can be large; an effect the other way counts as inactive or inconclusive.

Among the data in PubChem BioAssay (Tox21) are Potency and outcome values, retold here.

The target in test [1] is Estrogen receptor beta (Homo sapiens) (UniProt Q92731). Description: qHTS assay to identify small molecule agonists of the estrogen receptor beta (ER-beta) signaling pathway (AID 1259377; active = well fitted activation curve with a large enough effect in the signal ratio in the repeat runs, not every such curve was filed as active; the % refers to the signal ratio). In a few lines:
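ER-beta-UAS-bla HEK293T cells in medium with 2% charcoal-stripped FBS were exposed to compounds for 16 h at 37C. Beta-lactamase reporter activity was read as fluorescence after 2 h with LiveBLAzer B/G FRET substrate at room temperature.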
In general terms: qHTS replaces the single test concentration by a dilution series.

Test [2] has the same target. Description: qHTS assay to identify small molecule antagonists of the estrogen receptor beta (ER-beta) signaling pathway (AID 1259378; active = well fitted inhibition curve with a large enough effect in the signal ratio in the repeat runs, not every such curve was filed as active; the % refers to the signal ratio). In a few lines: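 Antagonist mode: compounds added to beta-lactamase reporter HEK293T ER-beta-UAS cells stimulated with E2 (1nM final), 16 hr at 37C. LiveBLAzer B/G FRET substrate, 2 hours room temperature, fluorescence read-out.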
Test [3] can be described thus: qHTS assay to identify small molecule agonists of the androgen receptor (AR) signaling pathway in the presence of an antagonist - cell viability counter screen (AID 1259379). Also: nearly all actives have a fitted effect of over 25% in size. Also: potency is read from the fitted curve at half-maximal effect. In a few lines:
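Cytotoxicity counter-screen run in the same wells as the nilutamide-challenged (3.0 µM final) AR agonist assay in MDA-kb2 cells. Compounds tested at 15 concentrations for 16 h, 37 °C without CO2; CellTiter-Fluor fluorescence read.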

The nature of test [4]: qHTS assay to identify small molecule agonists of the estrogen receptor beta (ER-beta) signaling pathway - cell viability counter screen (AID 1259380). Also: nearly all actives have a fitted effect of over 30% in size. In a few lines: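 Cell viability counter screen: CellTiter-Glo luminescence (30 min, room temperature) measured in the same wells as the beta-lactamase readout, after 16 hr compound exposure at 37C of ER-beta-bla HEK293T cells in 2% charcoal-stripped FBS medium.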

Test [5] in a line: qHTS assay to identify small molecule antagonists of the estrogen receptor beta (ER-beta) signaling pathway - cell viability counter screen (AID 1259382).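 Also: HEK293T cells carrying ER-beta-UAS-bla reporter stimulated with estradiol; series mostly up to about 92 µM; nearly all actives have a fitted effect of over 55% in size.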 In a few lines:
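Cytotoxicity was measured in the same wells by CellTiter-Glo luminescence after 30 min at room temperature. Cells were ER-beta-bla HEK293T in charcoal-stripped serum, given compound together with 1 nM E2 and incubated 16 h at 37C.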

Test [6] is described as follows: qHTS assay to identify small molecule agonists or antagonists of the thyroid stimulating hormone receptor (TSHR) signaling pathway - wild type cell line counter screen (AID 1259384; calls by dose curve). A digest of the protocol:
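Counter screen in untransfected Hek293: compounds (15-point titration, triplicate) plus phosphodiesterase inhibitor Ro20-1724 added after 18 h plating; 30 min RT. Intracellular cAMP via competitive d2/cryptate immunoassay, 1 h incubation.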

Test [7] has as its target Thyrotropin receptor (Homo sapiens) (UniProt P16473). Description: qHTS assay to identify small molecule antagonists of the thyroid stimulating hormone receptor (TSHR) signaling pathway (AID 1259385; calls by dose curve; also: nearly all actives have a fitted effect of over 20% in size). A digest of the protocol: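 Antagonist mode: compound-treated TSHR-expressing HEK293 cells were stimulated with 1.5 ng/mL TSH (final) in presence of Ro20-1724 for 30 min at RT. HTRF cAMP detection after 1 h; each compound tested at 15 concentrations, triplicate.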

A short description of test [8]: qHTS assay to identify small molecule agonists of the estrogen receptor alpha (ER-alpha) signaling pathway in the presence of an antagonist - cell viability counter screen (AID 1259386). Also: nearly all actives have a fitted effect of over 30% in size. Also: potency is read from the fitted curve at half-maximal effect. A digest of the protocol:
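Compounds tested at 15 concentrations for 22 h at 37C alongside 10.0nM (final) ICI-182,780 antagonist, in VM7Luc4E2 cells grown in phenol red-free, charcoal-stripped medium. Viability read by CellTiter-Fluor fluorescence after 1 h reagent incubation.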

In test [9] the target is Progesterone receptor (Homo sapiens) (UniProt P06401). As to the kind of experiment: qHTS assay to identify small molecule antagonists of the progesterone receptor (PR) signaling pathway (AID 1346795; active = well fitted inhibition curve with a large enough effect in the signal ratio in the repeat runs, not every such curve was filed as active; the % refers to the signal ratio). In a few lines:
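PR-UAS-bla HEK293T cells with beta-lactamase reporter under UAS control, in 2% charcoal-stripped FBS, treated with compounds plus 1 nM promegestone (R5020, final) for 16 hr at 37C. Read-out: FRET beta-lactamase substrate fluorescence after 2 hr at room temperature.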

A short description of test [10]: qHTS assay to identify small molecule antagonists of the progesterone receptor (PR) signaling pathway - cell viability counter screen (AID 1346798). Also: series mostly up to about 92 µM; nearly all actives have a fitted effect of over 50% in size. A digest of the protocol: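 PR-UAS-bla HEK293T cells, 3,000/well in 2% charcoal-stripped FBS medium, dosed with compounds plus R5020 agonist and incubated 16 h at 37C. Viability then measured in the same wells by CellTiter-Glo luminescence after 30 min at RT.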

Test [11] is described as follows: qHTS assay to identify small molecule agonists of the progesterone receptor (PR) signaling pathway - cell viability counter screen (AID 1346799; calls by dose curve; also: nearly all actives have a fitted effect of over 45% in size). A digest of the protocol: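 Counter screen in the PR-UAS-bla HEK293T wells (2% charcoal-stripped FBS, 16 h compound exposure at 37 C) after the bla read. CellTiter-Glo added, 30 min at room temperature, luminescence read as cell viability.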

The nature of test [12]: qHTS assay to identify small molecule antagonists of the TGF-beta/Smad signaling pathway - cell viability counter screen (AID 1346824). Also: nearly all actives have a fitted effect of over 50% in size. In a few lines:
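Cytotoxicity counter-screen run in the same wells as the beta-lactamase Smad reporter read: CellTiter-Glo luminescence after 30 min at room temperature. HEK 293T SBE-bla cells had 5 hr compound exposure at 37 C with TGF-beta1 (0.25 ng/mL stock).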

Test [13] can be described thus: qHTS assay to identify small molecule agonists of the TGF-beta/Smad signaling pathway - cell viability counter screen (AID 1346829). Also: top concentration of the series differs between compounds; nearly all actives have a fitted effect of over 45% in size. A digest of the protocol:
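Here the cytotoxicity of library compounds is measured in SBE-bla HEK 293T cells treated for 5 hr, using CellTiter-Glo added to wells already read for the beta-lactamase reporter.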

A short description of test [14]: qHTS assay to identify small molecule agonists of the TGF-beta/Smad signaling pathway (AID 1346859; active = well fitted activation curve with a large enough effect in the signal ratio in the repeat runs, not every such curve was filed as active; the % refers to the signal ratio; also: series mostly up to about 77 µM). A digest of the protocol: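 SBE-bla HEK293T cells plated overnight, then compound exposure for 5 h at 37 C. Beta-lactamase reporter read with LiveBLAzer B/G FRET substrate after 2 h at room temperature, fluorescence at 405 nm excitation, 460/530 nm emission.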
For test [15], the target named is Thyrotropin-releasing hormone receptor (Homo sapiens) (UniProt P34981). Description: qHTS assay to identify small molecule antagonists of the thyrotropin-releasing hormone receptor (TRHR) signaling pathway (AID 1346877; active = well fitted inhibition curve with a large enough effect in the repeat runs, not every such curve was filed as active; also: series mostly up to about 51 µM). In a few lines:
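Antagonist mode: after a 5 min room-temperature compound exposure, cells were stimulated with 1 nM (final) TRH. Dye-loaded TRHR-HEK293 cells were used, and calcium-dependent fluorescence was followed for 3 min, with 15-point titrations run in triplicate.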

Test [16] has the same target. Description: qHTS assay to identify small molecule agonists of the thyrotropin-releasing hormone receptor (TRHR) signaling pathway (AID 1346891; calls by dose curve; also: series mostly up to about 58 µM). In a few lines:
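HEK293 cells expressing TRHR plated 18 h at 37 C/5% CO2, calcium dye-loaded 2 h at 37 C, then compound added (agonist mode); kinetic calcium fluorescence read 3 min at 1 s intervals; 15 concentrations in triplicate.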

Test [17] deals with Progesterone receptor (Homo sapiens) (UniProt P06401). Description: qHTS assay to identify small molecule agonists of the progesterone receptor (PR) signaling pathway (AID 1346784; calls by dose curve; also: nearly all actives have a fitted effect of over 30% in size). A digest of the protocol:
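PR-UAS-bla HEK 293T cells (beta-lactamase reporter under UAS) in 2% charcoal-stripped FBS, dosed with 23 nL compound after 6 hr, incubated 16hr at 37C. LiveBLAzer B/G FRET substrate added, fluorescence read after 2 hours.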

The target in test [18] is Estrogen receptor (Homo sapiens) (UniProt P03372). As to the kind of experiment: qHTS assay to identify small molecule agonists of the estrogen receptor alpha (ER-alpha) signaling pathway in the presence of an antagonist (AID 1259383; calls by dose curve; also: top concentration of the series differs between compounds; nearly all actives have a fitted effect of over 15% in size). In a few lines:
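Agonist-mode confirmation run in the presence of 10.0nM (final) ICI-182,780 antagonist. The reporter was ERE-driven luciferase in VM7Luc4E2 cells, grown in charcoal-stripped serum. Cells were exposed to 15-concentration compound series for 22hr, then ONE-Glo luminescence was read.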

The nature of test [19]: qHTS assay to identify small molecule antagonists of the sonic hedgehog signaling (Shh) pathway (AID 1259369; calls by dose curve; also: nearly all actives have a fitted effect of over 45% in size). In a few lines:
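Antagonist mode: compound added to 3T3 Gli1-Luc cells followed by conditioned-medium stimulation, 24 h at 37 C, 5% CO2. Inhibition taken as loss of Gli1-driven luciferase luminescence.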

Estrogen receptor (Homo sapiens), sequence (P03372 whole entry, looked up): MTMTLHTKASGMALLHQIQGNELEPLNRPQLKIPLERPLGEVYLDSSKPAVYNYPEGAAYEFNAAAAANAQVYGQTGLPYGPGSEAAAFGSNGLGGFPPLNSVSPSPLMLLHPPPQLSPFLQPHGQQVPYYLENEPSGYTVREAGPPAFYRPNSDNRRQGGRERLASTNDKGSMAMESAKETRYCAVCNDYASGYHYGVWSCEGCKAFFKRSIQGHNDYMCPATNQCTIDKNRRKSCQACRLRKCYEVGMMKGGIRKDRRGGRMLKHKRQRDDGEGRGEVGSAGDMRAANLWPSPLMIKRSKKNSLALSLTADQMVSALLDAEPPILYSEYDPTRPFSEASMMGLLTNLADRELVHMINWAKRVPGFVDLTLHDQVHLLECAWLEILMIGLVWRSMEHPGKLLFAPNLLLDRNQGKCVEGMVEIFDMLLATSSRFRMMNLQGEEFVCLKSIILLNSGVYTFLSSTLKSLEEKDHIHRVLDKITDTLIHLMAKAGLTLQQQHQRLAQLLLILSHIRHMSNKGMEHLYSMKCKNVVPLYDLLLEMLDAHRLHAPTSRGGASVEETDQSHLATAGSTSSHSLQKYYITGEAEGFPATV
Thyrotropin-releasing hormone receptor (Homo sapiens), sequence (P34981 whole entry, looked up): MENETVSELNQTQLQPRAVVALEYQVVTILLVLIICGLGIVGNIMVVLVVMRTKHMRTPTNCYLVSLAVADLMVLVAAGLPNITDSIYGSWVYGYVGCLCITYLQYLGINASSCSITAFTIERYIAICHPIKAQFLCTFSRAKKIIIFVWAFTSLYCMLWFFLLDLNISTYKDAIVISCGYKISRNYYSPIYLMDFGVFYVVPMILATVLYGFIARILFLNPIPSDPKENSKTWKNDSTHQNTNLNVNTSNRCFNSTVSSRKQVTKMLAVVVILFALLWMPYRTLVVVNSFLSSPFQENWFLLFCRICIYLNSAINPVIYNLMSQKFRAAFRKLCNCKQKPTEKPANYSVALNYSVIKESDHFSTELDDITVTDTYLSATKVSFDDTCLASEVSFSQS
Progesterone receptor (Homo sapiens), sequence (P06401 whole entry, looked up): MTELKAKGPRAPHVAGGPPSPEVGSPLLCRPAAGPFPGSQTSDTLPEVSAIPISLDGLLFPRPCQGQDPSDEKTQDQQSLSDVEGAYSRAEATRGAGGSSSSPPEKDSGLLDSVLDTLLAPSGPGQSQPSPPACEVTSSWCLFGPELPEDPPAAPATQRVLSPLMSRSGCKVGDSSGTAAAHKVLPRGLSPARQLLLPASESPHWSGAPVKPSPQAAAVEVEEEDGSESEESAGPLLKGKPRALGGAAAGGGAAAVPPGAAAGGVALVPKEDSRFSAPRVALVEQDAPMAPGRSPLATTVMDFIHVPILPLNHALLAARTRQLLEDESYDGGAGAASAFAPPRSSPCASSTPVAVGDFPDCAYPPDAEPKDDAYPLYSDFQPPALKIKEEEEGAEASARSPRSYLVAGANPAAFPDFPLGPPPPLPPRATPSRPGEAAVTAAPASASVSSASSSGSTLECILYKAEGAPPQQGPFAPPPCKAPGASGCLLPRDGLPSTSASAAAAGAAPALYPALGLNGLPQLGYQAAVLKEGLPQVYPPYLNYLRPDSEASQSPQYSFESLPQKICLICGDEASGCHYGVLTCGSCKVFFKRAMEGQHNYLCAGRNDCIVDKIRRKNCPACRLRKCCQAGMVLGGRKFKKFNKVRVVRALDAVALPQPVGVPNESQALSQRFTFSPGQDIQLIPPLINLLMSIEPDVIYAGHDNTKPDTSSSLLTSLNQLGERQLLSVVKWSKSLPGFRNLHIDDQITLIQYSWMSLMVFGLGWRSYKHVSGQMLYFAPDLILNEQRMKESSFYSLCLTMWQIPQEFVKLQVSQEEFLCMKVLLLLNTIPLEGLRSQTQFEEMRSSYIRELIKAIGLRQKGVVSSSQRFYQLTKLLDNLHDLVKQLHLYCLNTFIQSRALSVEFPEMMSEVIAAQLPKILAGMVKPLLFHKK
Thyrotropin receptor (Homo sapiens), sequence (P16473 whole entry, looked up): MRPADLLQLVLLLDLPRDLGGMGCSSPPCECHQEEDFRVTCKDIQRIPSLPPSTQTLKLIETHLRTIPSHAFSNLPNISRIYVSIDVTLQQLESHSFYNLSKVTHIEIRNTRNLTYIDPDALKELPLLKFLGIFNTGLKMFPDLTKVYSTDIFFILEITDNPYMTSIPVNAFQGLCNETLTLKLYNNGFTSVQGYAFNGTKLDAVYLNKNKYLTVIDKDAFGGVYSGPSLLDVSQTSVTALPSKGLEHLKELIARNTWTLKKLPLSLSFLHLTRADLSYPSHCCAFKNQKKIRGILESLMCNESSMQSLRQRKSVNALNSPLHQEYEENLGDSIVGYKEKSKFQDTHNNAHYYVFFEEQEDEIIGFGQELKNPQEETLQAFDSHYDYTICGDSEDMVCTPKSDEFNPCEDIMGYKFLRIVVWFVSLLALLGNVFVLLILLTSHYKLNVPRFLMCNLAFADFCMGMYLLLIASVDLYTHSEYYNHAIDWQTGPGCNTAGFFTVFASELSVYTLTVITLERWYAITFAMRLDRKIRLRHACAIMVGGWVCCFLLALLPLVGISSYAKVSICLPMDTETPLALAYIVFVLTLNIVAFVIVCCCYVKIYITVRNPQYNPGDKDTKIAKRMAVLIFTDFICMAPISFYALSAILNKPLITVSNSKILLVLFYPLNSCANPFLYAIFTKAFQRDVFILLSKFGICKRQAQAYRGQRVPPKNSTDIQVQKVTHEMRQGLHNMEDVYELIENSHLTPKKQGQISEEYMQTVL
Estrogen receptor beta (Homo sapiens), sequence (Q92731 whole entry, looked up): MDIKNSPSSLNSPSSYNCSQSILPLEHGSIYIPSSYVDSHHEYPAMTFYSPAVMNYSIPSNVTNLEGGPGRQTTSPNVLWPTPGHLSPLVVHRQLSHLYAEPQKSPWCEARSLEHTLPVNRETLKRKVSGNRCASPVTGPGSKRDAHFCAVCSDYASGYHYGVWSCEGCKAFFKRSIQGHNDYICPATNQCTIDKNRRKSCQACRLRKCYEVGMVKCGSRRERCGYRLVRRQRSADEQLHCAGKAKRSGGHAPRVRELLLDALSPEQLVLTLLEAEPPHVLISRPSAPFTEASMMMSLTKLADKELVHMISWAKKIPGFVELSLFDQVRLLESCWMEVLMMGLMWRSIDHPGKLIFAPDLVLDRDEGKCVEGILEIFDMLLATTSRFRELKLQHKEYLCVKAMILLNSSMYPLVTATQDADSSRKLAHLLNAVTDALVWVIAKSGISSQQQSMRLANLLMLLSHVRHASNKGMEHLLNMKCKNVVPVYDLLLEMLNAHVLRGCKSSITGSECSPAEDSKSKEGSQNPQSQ

With `CC(=O)Nc1ccc(OCC(O)CNC(C)C)cc1` (stereo not drawn), the Potency entry in test [1], in test [2], in test [3], in [4], in [8] and in test [9] was “inactive” in each case. Also, the Potency entry in [10], in test [11] and in test [16] was “inactive” each time. In addition, the result in [5], in test [6], in [7], in test [12], in test [13] and in [14] was inactive. For the same compound, the result in test [15] was inactive.
Take `NC(=O)N1c2ccccc2CC(=O)c2ccccc21`: the Potency entry in test [1], in test [2], in test [3], in test [4], in test [8] and in test [17] was “inactive” throughout. Further, the Potency result in test [9], in test [10] and in test [11] was “inactive” throughout. Also, the compound was called inactive in test [5], in test [6], in [7], in [12], in test [13] and in test [14].
As for `CC1=CC(=O)[C@H]2C[C@@H]1C2(C)C`, the Potency result in test [1], in test [2], in [3], in test [4], in test [8] and in test [17] was “inactive” each time. For the same compound, the Potency result in test [9], in test [10], in test [11] and in test [16] was “inactive” each time. The outcome in [18], in test [12], in test [13], in test [14] and in test [15] was inactive.
As to `Cc1ncc(COP(=O)(O)O)c(C=O)c1O`, the Potency result in test [19], in [8], in test [17], in test [9], in [11] and in test [16] was “inactive” throughout. Moreover, the compound was classed as inactive in test [5], in test [18], in [6], in test [7], in [12] and in test [13]. Also, the call in test [14] and in test [15] was inactive.
For the compound `CCOC(=O)OC(C)OC1=C(C(=O)Nc2ccccn2)N(C)S(=O)(=O)c2ccccc21` (stereo not drawn), the Potency result in test [1], in [2], in test [3], in test [4], in test [8] and in [17] was “inactive” each time. Moreover, the Potency result in test [9], in [10] and in test [16] was “inactive” in each case. Moreover, the result in [5], in test [18], in test [7], in test [12], in [13] and in test [14] was inactive. Further, the result in test [15] was inactive.
For `COCCOCC(OC)OC`, the Potency result in [1], in test [2], in test [3], in [4], in test [8] and in test [17] was “inactive” throughout. Also, the Potency entry in [9], in test [10], in test [11] and in test [16] was “inactive” throughout. Besides, the compound was called inactive in test [5], in test [18], in [7], in test [12], in [13] and in test [14]. Moreover, in test [15], the result was inactive.
Regarding `CC1=NN(c2cc(S(=O)(=O)O)ccc2Cl)C(=O)C1N=Nc1ccccc1` (stereo not drawn), the Potency entry in test [1], in test [2], in test [4], in test [9], in [10] and in [11] was “inactive” throughout. In addition, the Potency result in test [16] is “inactive”. The Potency in test [3] and in test [8] was 27.3 µM (active) each time. For the same compound, the call in test [5], in test [18], in [6], in [7], in [12] and in test [13] was inactive. The compound was called inactive in [14] and in [15].
`Cc1c(N)c(=O)n(-c2ccccc2)n1C`: the Potency entry in [19], in [4], in [8], in [17], in [9] and in [10] was “inactive” in each case. For the same compound, the Potency result in test [11] and in test [16] was “inactive” in each case. The outcome in [6], in [7], in test [12], in test [13] and in test [14] was inactive.
